Source: PubChem
Shiga inhibitor: inhibitors of Shiga toxin in Vero cells; Vero cells, Shiga toxin protein synthesis inhibition reporter; 290,000 compounds, 9.2% hits; AID 2315; inhibition, % at 38.7 µM; in the data active = inhibition mostly above about 28%, no sharp cut-off; inactive = mostly below about 43%
HCMV antiviral: blocks human cytomegalovirus replication. HFF cells, HCMV-luciferase reporter, 72 h; stronger effect = lower value. 410,000 compounds, 4.5% hits. AID 1259415. activity change, negative = inhibition, % at 57.5 µM; in the data active = activity change below about -60%; inconclusive = no clear call, values can overlap the other calls; inactive = above about -39%
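Luciferase read-out from HCMV-luciferase-infected HFFs (MOI 1 PFU/cell) 72 h post infection at 37C; compounds added after 16 h cell attachment; activity normalized between buffer-only basal and Salinomycin (10uM) inhibitor controls.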
HCV inh: HCV inhibition; Huh7.5.1 HCVcc-Cre infection, luciferase reporter, 44 h; Potency, µM (doses to about 41.8 µM), hits mostly inhibitors; 340,000 compounds, 3.4% hits
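Compounds are dispensed onto cells plated 4 h earlier at 1,000 per well, with HCVcc-Cre virus (about 0.5 moi) added next. Following 44 h of culture, luminescent signal is measured for 15 sec after 15 min with substrate at room temperature.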
Pf growth 96h: P. falciparum growth inhibition at 96 hour, primary screen for plastid delayed-death inhibitors | P. falciparum luciferase reporter growth, 96 h | Potency, µM (series often up to 28.7 µM), usual class: inhibitors | 320,000 compounds, 6.9% hits
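Plates of compound plus infected erythrocytes (2% hematocrit, 0.05% parasitemia final) incubate 96 hours, 37 C, 5% CO2. Detection reagent added; reduced luminescence from the parasites' luciferase reporter flags inhibition.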
CHX counter: counter-screen hit for Shiga toxin inhibitors, cycloheximide. AID 2314. cell reporter, cycloheximide protein synthesis inhibition counterscreen. max response, %. 300,000 compounds, 12% hits; in the data active = max response mostly above about 13%, no sharp cut-off; inactive = mostly below about 14%; note: read at 38.3 µM for the half of the compounds with a filed dose
Pf growth 48h: inhibits P. falciparum growth in the first generation, 48 h; Potency, µM (highest dose often 28.7 µM), actives largely listed as inhibitors; AID 504832; 310,000 compounds, 5.9% hits; P. falciparum luciferase growth in erythrocytes, 48 h
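A one-generation exposure of luciferase-tagged malaria parasites in RPMI 1640/Albumax erythrocyte culture, 37 C and 5% CO2. Inhibition is inferred from decreased luminescence after adding detection reagent.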
A number is an active result; . = inactive; ? = inconclusive; / = no result given; ! = a repeat was not active; [ ] = another dose, or the depositor's remark. Rows were chosen to be rich in hits. Some 21% of all compounds tested hit in one or more screens of this group. Unless noted, calls come from the whole dose curve; as a rule, active = well fitted inhibition curve with a large enough effect; inconclusive = small, poorly fitted or top-dose-only effect, or another doubt; inactive = no such curve, though single readings can be large or run the other way.

SMILES	Shiga inhibitor	HCMV antiviral	HCV inh	Pf growth 96h	CHX counter	Pf growth 48h
CC1CCCCN1CCCNC(=O)C1CCCN(c2ncnc3c2nc2n3CCCCC2)C1 (configuration not stated)	.	?	.	?	.	?
O=C1C2C3CC4C5C3C1C5C1(SCCS1)C42 (configuration not stated)	/	-87.0	/	/	/	/
O=C(N/N=C/c1ccncc1)c1cc2ccccc2o1	.	.	.	.	.	.
O=c1c2ccccc2nc(COc2ccccc2)n1/N=C/c1ccc(O)cc1O	93.9	-95.9	?	.	16.0	.
CC(C)C(=O)Nc1nc2ccc(S(C)(=O)=O)cc2s1	.	.	.	.	.	.
CCOC(=O)c1ccc(-c2c(C)cc3oc(=O)cc(-c4ccccc4)c3c2C)cc1	.	.	?	/	32	/
Cc1cc(N)c2cc(NC(=O)Nc3ccc4nc(C)cc(N)c4c3)ccc2n1	/	-99	/	?	/	1.2µM
COc1ccc(CNCc2cn(-c3cccc(F)c3)nc2-c2ccc(C)o2)cc1	.	.	10µM	.	11.3	?
CC(C)NC(=O)c1sc2ncccc2c1-n1cccc1	/	.	/	/	/	/
COc1cc(OC)cc(C(=O)NC(=S)N2CCCCCC2)c1	.	?	.	.	.	?
O=C(Nc1cc2c(cc1Br)OCCCO2)c1cccnc1	84	.	.	.	38	.
COc1ccc(-c2nnc3ccc(SC)nn23)cc1	.	.	/	4.7µM	.	.
Cc1cccc(/C=C2\Sc3ccc(C(=O)NCC4CCCO4)cc3N(C)C2=O)c1 (configuration not stated)	.	.	?	?	.	?
COc1ccc(OC)c(NC(=O)C2CCN(c3ncccn3)CC2)c1	.	.	.	.	.	.
C=C1CCN(C(CC(C)C)C(=O)NCCCc2ccccc2)S(=O)(=O)c2ccccc21 (configuration not stated)	.	/	/	/	.	/
COc1ccccc1N1CCN(c2ccc3c(c2)S(=O)(=O)c2cccc(C(=O)NCc4cccc(F)c4)c2C3=O)CC1	/	.	/	/	/	/
CS(=O)(=O)Nc1cccc(-c2cn3c(n2)SCC3)c1	.	.	.	.	.	.
CCC(=O)c1ccccc1OCCCN1C(=O)NC(C)(C)C1=O	.	.	.	/	.	.
COc1ccc(CN2CCC2(C)C(=O)Nc2cccc(NS(C)(=O)=O)c2)c2ccccc12 (configuration not stated)	/	.	/	/	/	/
NS(=O)(=O)c1ccc(NC(=O)Nc2ccc3c(c2)OCO3)cc1	96	.	.	?	41	?
CCc1nnc(NC(=O)CSc2nc(C)c3c(c2C#N)CCCC3)s1	56.2	.	11.2µM	.	64.3	.
O=C(C1CCN(S(=O)(=O)c2ccc3c(c2)OCCO3)CC1)N1CCc2ccccc21	.	?	?	10µM	.	?
c1ccc2c(C3=NNC(=NC4CC4)SC3)c[nH]c2c1	.	.	.	.	38	.
CC1CCCCC12NC(=O)N(CC(=O)Nc1sccc1C(N)=O)C2=O (configuration not stated)	/	.	.	.	/	.
CCN(CC)C1CCN(C(=O)c2cc(COc3cccc4cccnc34)on2)C1 (configuration not stated)	.	.	.	.	.	.
SMILES	Shiga inhibitor	HCMV antiviral	HCV inh	Pf growth 96h	CHX counter	Pf growth 48h
CCOc1cc(/C=C2/SC(=S)N(Cc3ccccc3)C2=O)ccc1O	42	.	?	.	16	?
Cc1ccc2cc(CN(Cc3ccc4c(c3)OCO4)Cc3nnnn3Cc3ccco3)c(=O)[nH]c2c1	.	?	16µM!	.	.	?
CCC(=O)Nc1nc2c(OC)ccc(C)c2s1	.	.	?	.	.	.
Cc1ccc(CNC(=O)CCCCn2c(=O)[nH]c3ccsc3c2=O)cc1	.	.	.	10µM	.	.
Cc1cc(NC(=O)CSc2ncc(C(=O)Nc3ccc(F)cc3)c(=O)n2C)no1	/	.	/	/	/	/
Cc1ccc(N(Cc2cc3ccc(C)cc3[nH]c2=O)C(=O)c2ccco2)cc1	.	?	.	.	.	.
Cc1nc2nc(C)c(CCC(=O)NCc3cccc(Cl)c3)c(C)n2n1	/	.	/	/	/	/
Cn1c(CO)cnc1-c1ccccc1	.	.	.	.	.	.
O=C(NCc1ccccc1)c1cc(-c2cccc(O)c2)on1	61	.	?	.	25	.
O=C(CSc1ccc(Cl)cc1)N1CCOCC1	68.3	.	.	/	29.2	.
COc1cc2c(-c3ccc4[nH]ccc4c3)c(-c3ccc(C#N)cc3)oc(=O)c2cc1OC	/	.	11.2µM	4.65µM	/	?
CCc1cc2c(=O)c(-c3nc4ccccc4n3C)c(C)oc2c(CN(CC)CC)c1O	.	.	.	.	.	.
N/C(=N/OC(=O)c1ccc(Cl)cc1)c1ncc([N+](=O)[O-])s1	66	.	?	?	26	?
Cc1ccc(/C=C2\SC(=S)N(CCC(=O)N3CCOCC3)C2=O)cc1	.	?	.	?	.	?
CC(C)(C)c1ccc(-c2noc(CCC(=O)N3CCOCC3)n2)cc1	.	.	.	.	26	.
O=C(NC(=S)Nc1ccccc1N1CCOCC1)c1ccc(-c2cccc(Cl)c2)o1	.	.	.	?	.	.
COc1ccc(C(=O)ON=C2C=C(C)C(=O)C(C)=C2)cc1	.	-76.1	.	?	.	.
C/C=C/C(=O)Nc1nnc(-c2ccccc2C)s1	.	.	.	.	.	.
CN1CCN(C2CN(Cc3cn(Cc4cccc(C(F)(F)F)c4)nn3)S(=O)(=O)C2)CC1 (configuration not stated)	/	.	/	/	/	/
C#CCOCCOCCOCCNc1nc(N2CCN(C(=O)[C@H]([C@@H](C)CC)n3cc([C@@H](N)CC(C)C)nn3)CC2)nc(N2CCN(C(=O)[C@H](Cc3cc4ccccc4[nH]3)n3cc([C@@H](N)C(C)CC)nn3)CC2)n1 (some centres not stated)	.	/	/	1.17µM	.	4.65µM
c1ccc(C2=Nn3c(Cn4nnc5ccccc54)nnc3SC2)cc1	.	.	.	.	.	.
Cc1ccc(SCC(=O)N2CCOCC2)cc1	34.9	.	.	/	23.0	.
CCOc1ccc(CNC(=O)Nc2ccccc2)cc1	48.5	.	?	.	22.1	.[0.00184 µM]
CCc1ccc(N2C(=O)NC(=O)/C(=C/c3cccn3CCOc3ccc(C)cc3)C2=O)cc1	.	.	.	.	13	.
Cc1cccc(NC(=S)NNC(=S)NC2CCCCC2)c1C	44	.	.	.[5.75 µM]	16	.
SMILES	Shiga inhibitor	HCMV antiviral	HCV inh	Pf growth 96h	CHX counter	Pf growth 48h
COc1cc(NS(=O)(=O)c2ccc(N/C=C(\C#N)c3nc4cc(Cl)ccc4o3)cc2)nc(OC)n1	.	-86	.	/	.	.
CCn1nnc(NC(=O)c2sc3ccccc3c2Cl)n1	66	.	.	.	42	.
CCN(CC)c1ccc(N=Cc2ccc([N+](=O)[O-])o2)cc1	138.6	.	12.6µM	2.94µM	56.9	1.65µM
O=C(N[C@H]1C/C=C\C[C@H](CC(=O)N(CCO)Cc2ccccc2)C(=O)NC[C@H](c2ccccc2)OC1=O)OCC1c2ccccc2-c2ccccc21	/	/	.	/	/	/
CCc1ccc(NC(=O)Nc2cn(C)c(=O)c3ccccc23)cc1	/	.	/	/	/	/
CC(C)CN=C(NS(=O)(=O)c1ccccc1)C(Cl)(Cl)Cl	.	-99.5	5.01µM	10.4µM	.	2.62µM
